This is one part of a sample in which hits are shown more often than they occur.
Pf Dd2 growth – qHTS Primary assay for Inhibitors of Plasmodium falciparum Dd2 growth in vitro | AID 1347417, 2020 | P. falciparum Dd2 growth, SYBR Green, 72 h | 120,000 compounds, 4.3% hits | Potency, µM (highest dose often 28.9 µM), most hits filed as inhibitors; active = well fitted inhibition curve with a large enough effect; note: nearly all actives have a fitted effect of over 65% in size
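Readout: SYBR Green fluorescence, 485 nm excitation, 535 nm emission, after ~16 h lysis at 37C. Before that, Dd2-infected red cells (2.5% hematocrit) grew 72 h with compound, 29 uM top final concentration.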
Of the large screens only hits and unclear results are named; the others gave an inactive call.

CCOC(=O)C1CCN(Cc2ccccc2OCC(O)CN(C)C2CCCCC2)CC1 (stereo not given)	Pf Dd2 growth 10µM
c1cc(-c2nc3c(c(NCc4cn5c(n4)SCC5)n2)CCNCC3)ccn1	none
O=C(NC1CC1)c1nc(-c2ccc(F)cc2)c2cnccn12	Pf Dd2 growth 11µM
O=S(=O)(NC[C@H]1Cn2ccnc2CO1)c1ccccc1	none
Cc1n[nH]c(C)c1C(N)C(=O)N1CCC(c2nnc3n2CCCCC3)CC1 (stereo not given)	none
Cc1cnn(CCC(=O)N2CCCn3ccnc3C2c2cnn(C)c2)c1 (stereo not given)	none
COc1cc(C2c3c(-c4c(C)cc(C)cc4O)n[nH]c3C(=O)N2CCO)cc(OC)c1OC (stereo not given)	none
CN(Cc1ccc(F)cc1)c1ccc2ncc(Nc3ccc4c(c3)OCCO4)n2n1	Pf Dd2 growth 5.6µM
CN1CCN(C(=O)[C@@H]2CCC[C@@H](NC(=O)c3ccc4c(c3)OCO4)CN(C)C(=O)C2)CC1	none
Cc1cn2nnc(C(=O)N3CCC(C(=O)Nc4cccc(F)c4)CC3)c2c(=O)[nH]1	none
COc1cccc(NC(=O)c2ccc(N3CC4CC(C3)[C@H]3CCCC(=O)N3C4)nc2)c1 (stereo not given in full)	none
CC1(c2ccccc2)CCCN(C(=O)CCn2ccc(=O)[nH]c2=O)C1 (stereo not given)	none
COc1ccc(C(=O)Nc2ncc(-c3ccc(OC)nc3)c3c2OCC3)cc1	none
Cc1ccc(N2CCC(NC(=O)c3ccc(Br)cc3)C2=O)cc1 (stereo not given)	none
CCN1CCN(Cc2c(O)ccc3c(=O)c(Oc4ccccc4C(C)C)c(C(F)(F)F)oc23)CC1	Pf Dd2 growth 0.063µM
O=C(NCCc1ccccn1)c1ccc(OC2CCNCC2)nc1	none
CN(C)CCN(Cc1ccco1)C(=O)c1oc2ccccc2c1NC(=O)c1ccccc1	Pf Dd2 growth 11µM
CCc1noc(-c2cn(C3CCN(C(=O)c4cccs4)CC3)nn2)n1	none
CC(C)c1nc(CN(C)C(=O)c2cc(COc3ccccc3)[nH]n2)no1	none
CC(=O)N1CCC2(CC1)CC(=O)N(c1ccccc1)c1ccccc1O2	none
COc1cc(Cl)ccc1C(=O)N1CCC(OC2CCN(C)CC2)CC1	none
CC(C)CSc1ccccc1NC(=O)c1sc2nc(-c3ccncc3)ccc2c1N	Pf Dd2 growth 3.2µM
Cc1ncc(C(=O)N(C)CC2CCCN(CCc3ccc(Cl)cc3)C2)c(=O)[nH]1 (stereo not given)	none
O=C1CC(c2ccccc2)N(Cc2ccc(C(F)(F)F)cc2)CCCCCN1 (stereo not given)	none
Cc1ccccc1Cn1c(=O)n(Cc2ccco2)c(=O)c2oc3ccccc3c21	none
CN(C)C[C@@H]1CN(c2ncccn2)C[C@H]1NC(=O)c1ccnn1C	none
Cc1cc(F)ccc1OC1CN(Cc2cccnc2)C1	Pf Dd2 growth 6.3µM
O=C(Cn1c2ncccc2c(=O)n1-c1ccccc1)NCc1ccccc1	none
COCCOC1CCOC2(CCN(C(=O)CCn3nc(C)cc3C)CC2)C1 (stereo not given)	none
Cn1c(SCC(=O)Nc2nc3ccccc3s2)ncc(C(=O)Nc2ccc(Cl)cc2)c1=O	none
CCOc1cc(=O)n2c(c1C(=O)Nc1ccccc1)CCCCC2	none
Cc1ccc(CNC(=O)c2cc3sccc3n2Cc2ccc(Cl)cc2)cc1	none
CNCc1ccncc1	none
CC(=O)N1CCCN(Cc2nnc(C(=O)N3CCC[C@@H]3c3cccc(F)c3)n2-c2ccccc2)CC1	none
CC(C)(C)c1ccc(C(=O)N2CCC(c3nc(C4CCOC4)no3)CC2)cc1 (stereo not given)	none
CCCN(CCC)CC(O)Cn1cc(/C=C/C(=O)c2ccc(OC)cc2)c2ccccc21 (stereo not given)	Pf Dd2 growth 3.2µM
O=C1CC(C(=O)O)C2(CCN(c3ncc(C(=O)O)cc3Cl)CC2)N1 (stereo not given)	none
CC(=O)N1CCN(c2cc(-c3noc([C@@H]4CCCN4Cc4ccccc4C)n3)ccn2)CC1	Pf Dd2 growth 13µM
Cc1ccc(O)c(NC(=O)c2ccc(Br)c(S(=O)(=O)N3CCCCC3)c2)c1	Pf Dd2 growth 6.3µM
COC(=O)CNC(=O)N1CC(c2nnc(-c3ccncc3)o2)C2(CCOCC2)C1 (stereo not given)	none
Cc1noc([C@@H](C)NC(=O)COc2ccccc2)c1C(=O)O	none
COc1cc(NC(=O)NC[C@H]2O[C@@H](CO)[C@@H](O)[C@H]2N2CCC(C)CC2)cc(OC)c1	none
O=C1CCC2(CCN(C(=O)c3cnccn3)CC2)CN1CC1CCCO1 (stereo not given)	none
Cc1cc(C)c(NC(=O)CN2C(=O)c3cccnc3Sc3ccccc32)c(C)c1	none
CC(=O)Nc1cccc(C(=O)NCCn2ccn3nc(-c4ccc(C)cc4C)cc3c2=O)c1	Pf Dd2 growth 5.6µM
CC1=C[C@@H](CNC(=O)CC2(CC(=O)O)CCCC2)[C@H](C(C)C)C[C@H]1Cc1nc2ccc(C)cc2[nH]1	none
Cc1ccccc1-c1cc(O)c2c(c1)CN(C(=O)C1CCNCC1)CCO2	none
Cc1cn2nc(C(=O)NCCc3ccc(S(N)(=O)=O)cc3)cc2c(N2CCCC2)n1	none
CCN1c2cc(C(=O)Nc3ccc(OC)cc3OC)ccc2C(=O)N2CCCCC21 (stereo not given)	none
COc1ccc(CNC(=O)NCCc2noc(-c3ccncc3)n2)cc1	none
Cc1noc(C)c1S(=O)(=O)N1C[C@@H](Oc2cccnc2)C[C@H]1C(=O)NC1CC1	none
Cc1ccc(NC(=O)Cn2cc(C(=O)c3ccco3)c3ccccc32)cc1	Pf Dd2 growth 11.2µM
Cc1ccc(C2Cn3nnc(-c4noc(COc5ccc(F)cc5)n4)c3CO2)cc1 (stereo not given)	none
CCS[C@H]1CCN2C(=O)c3cc(-c4ccccc4)ccc3NC(=O)[C@H]12	Pf Dd2 growth 11µM
O=C(CCn1ccn2nc3c(c2c1=O)CCCC3)NCc1ccco1	none
CCOC(=O)N1CCN(Cc2cccc(OCC(O)CN3CCOCC3)c2)CC1 (stereo not given)	none
c1ccc(Cn2cc(CN3CCCOCC3)c(-c3cc4ccccc4o3)n2)cc1	Pf Dd2 growth 11µM
COc1ccc(Nc2c3c(nc4nncn24)CCC3)cc1OC	none
CC(=O)N1CCC(N(CCCOC(C)C)C(=O)Nc2ccc(C)c(C)c2)CC1	none
Cc1ccc(CN(C)Cc2ccc(F)cc2)cc1	none
O=C(NCCCc1nc2ccc(Cl)cc2[nH]1)[C@H]1CCC[C@@H](O)C1	none
CC(C)CNC(=O)N1CCCCCCN(C)C(=O)[C@@H]2CCC[C@@H]21	none
O=S(=O)(N[C@H]1CO[C@H]2[C@@H]1OC[C@@H]2n1nnnc1-c1ccccc1)c1cccc2cccnc12	none
COc1ccc(Nc2nc3c(S(=O)(=O)c4ccc(C)cc4)nnn3c3ccsc23)cc1Cl	none
Cc1ccc(CSCC(=O)N2CCN(c3cc(Cl)ccc3C)CC2)cc1	none
C[C@@H](NC(=O)C1CC1)c1c(-c2ccc(Cl)cc2)noc1C(=O)O	none
Cc1cccc(-c2noc(CCC(=O)N3CCC(C)(c4noc(C5CC5)n4)CC3)n2)c1	none
Cn1cccc1-c1nc(-c2nnn3c2COC(c2ccccc2Cl)C3)no1 (stereo not given)	none
CN(C)C(=O)c1nc(-c2cccc(C(F)(F)F)c2)c2cnccn12	none
COc1ccccc1C(=O)Nc1sc(Nc2ccccc2)nc1C(N)=O	none
CCOC(=O)c1cnc2c(C)cccc2c1NCCc1ccc(OC)c(OC)c1	none

From PubChem BioAssay
